# This is part of a sample that, as a whole, favours compounds with a hit. Of some 83,000 tested, about 20% had one in any assay.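 Method: cells in 96-well plates; compound added at one concentration; 48 h incubation; percent growth measured; values under 10 scored active.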 Unmarked numbers belong to inactive results. The source made the active and inactive calls.
# Test system: UACC-257 melanoma
# Test: NCI-60 one-dose screen, 48 h (100 = growth as untreated, 0 = no growth, -100 = all killed)
# Settings: 10 µM
row,SMILES,growth
1,COc1cc2cc(C(=O)N3C[C@@H](CCl)c4c3cc(OC(=O)N3CCN(C)[C@@H]5CSSC[C@H]53)c3ccccc43)[nH]c2c(OC)c1OC,-46.3% (active)
2,CC1=C(CCC=O)C2=C(C)C3(CC3)[C@@](C)(O)C(=O)C2=C1,-92.1% (active)
3,COC(=O)C[C@](O)(CCC(C)C)C(=O)O[C@@H]1C(OC)=C[C@]23CCCN2CCc2cc4c(cc2[C@H]13)OCO4,-66.7% (active)
4,O=C(/C=C/c1ccc(Cl)cc1)c1nc2ccccc2n1Cc1ccc(F)cc1,51.4%
5,CC[C@]12C=CCN3CC[C@@]4(c5ccc(OC)cc5N(C)[C@H]4[C@@](O)(C(=O)OC)[C@@H]1OC(=O)CCC[P+](C1CCCCC1)(C1CCCCC1)C1CCCCC1)[C@@H]32,-80.9% (active)
6,CC1=C2C(=C[C@@](C)(COP(=O)(Oc3ccccc3)Oc3ccccc3)[C@@H]2O)C(=O)[C@@](C)(O)C12CC2,-41.2% (active)
7,CC(=O)Oc1ccccc1C(=O)NC([Se])=NC1CCCCC1,-1.74% (active)
8,CCOP(=O)(CC(F)(F)C(F)(F)F)OCC,-31.4% (active)
9,CC(C)C[C@H](NC(=O)CNC(=O)C[C@H]1O[C@@H]2OC3(C)CC[C@H]4[C@H](C)CC[C@@H]([C@H]1C)[C@@]24OO3)B(O)O,-56.9% (active)
10,C[C@H]1[C@@H](Oc2ccc(-c3cn(-c4ccnc5cc(Cl)ccc45)nn3)cc2)O[C@@H]2OC3(C)CC[C@H]4[C@H](C)CC[C@@H]1[C@@]24OO3,41.1%
11,C[C@H]1[C@H](OC(=O)CCC(=O)N(CCCc2cn(-c3ccc([N+](=O)[O-])cc3)nn2)CCNc2ccnc3cc(Cl)ccc23)O[C@@H]2OC3(C)CC[C@H]4[C@H](C)CC[C@@H]1[C@@]24OO3,63.3%
12,COc1cc2cc(C(=O)N3C[C@@H](CCl)c4c3cc(OC(=O)N3CCN(C)[C@@H]5CSSC[C@@H]53)c3ccccc43)[nH]c2c(OC)c1OC,-15.4% (active)
13,COc1cc2cc(C(=O)N3C[C@@H](CCl)c4c3cc(OC(=O)N3CCN(C(=O)CCC(=O)N5CCN(C)CC5)[C@@H]5CSSC[C@@H]53)c3ccccc43)[nH]c2c(OC)c1OC,-71.7% (active)
14,COC(=O)c1ccc(-n2cc(CCCN(CCNc3ccnc4cc(Cl)ccc34)C(=O)CCC(=O)O[C@@H]3O[C@@H]4OC5(C)CC[C@H]6[C@H](C)CC[C@@H]([C@H]3C)[C@@]46OO5)nn2)cc1,35%
15,O=C([Se]C1C=CCCC1)c1ccc(C(=O)[Se]C2C=CCCC2)s1 (stereo not given),-74.7% (active)
16,O=C(/C=C/c1cccc(Br)c1)c1nc2ccccc2n1Cc1ccc(F)cc1,55.1%
17,CC[C@]12C=CCN3CC[C@@]4(c5ccc(OC)cc5N(C)[C@H]4[C@@](O)(C(=O)OC)[C@@H]1OC(=O)CCC[P+](c1ccc(C)cc1)(c1ccc(C)cc1)c1ccc(C)cc1)[C@@H]32,-92.7% (active)
18,O=C(NC([Se])=NC1CCCCC1)c1ccccc1,30.8%
19,O=C(/C=C/c1ccc(F)cc1)c1nc2ccccc2n1Cc1ccc(F)cc1,25.6%
20,O=C(/C=C/c1ccccc1)c1nc2ccccc2n1Cc1ccc(Br)cc1,-51.1% (active)
21,C=CC[Se]C(=O)c1cncc(C(=O)[Se]CC=C)c1,-75% (active)
22,COc1ccc(OC)c(/C=C/C(=O)c2nc3ccccc3n2Cc2ccc(F)cc2)c1,15.3%
23,O=C(/C=C/c1ccc(F)cc1)c1nc2ccccc2n1Cc1ccc(Br)cc1,-17.4% (active)
24,CC[C@]12C=CCN3CC[C@@]4(c5ccc(OC)cc5N(C)[C@H]4[C@@](O)(C(=O)OC)[C@@H]1OC(=O)CCCC[P+](c1ccc(C)cc1)(c1ccc(C)cc1)c1ccc(C)cc1)[C@@H]32,-95% (active)
25,CC(C)N=C([Se])NC(=O)c1cccs1,39.3%
26,CC1=C(CCC=NNC(N)=O)C2=C(C)C3(CC3)[C@@](C)(O)C(=O)C2=C1,-76.1% (active)
27,Cc1ccc2[nH]c(=S)n(-c3ccc(F)cc3)c(=O)c2c1,104%
28,C#CC[Se]C(=O)c1ccc2n[se]nc2c1,59.3%
29,CC1=C(COCCOC(=O)c2ccc(S(=O)(=O)F)cc2)C2=C(C)C3(CC3)[C@@](C)(O)C(=O)C2=C1,-31.6% (active)
30,CC12CCC3(CCC(=O)NCCCNc4ccnc5cc(Cl)ccc45)[C@@](C)(OO[C@]3(C)O1)O2,51.1%

# From PubChem BioAssay (NCI)
